From PubChem BioAssay (NCI)
Compounds without any hit were thinned out: in the full panel of roughly 83,000, 20% have a hit.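 How to read the values: 0–100, growth inhibition (40 = 60% inhibited); 0, no net growth; -100 to 0, cell death (-40 = 40% of starting cells died; -100 = all dead).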 Values without a mark were called inactive. Active and inactive are the calls of the source. How the source made its calls: active means growth percent below 10; inactive means the rest.

How the values were obtained:
Assay in all cases: NCI-60 one-dose screen, 48 h (100 = growth as untreated, 0 = no growth, -100 = all killed)
Details in all cases: 10 µM unless noted
[1] = test system: T-47D breast
[2] = test system: BT-549 breast
[3] = test system: MDA-MB-435 melanoma
[4] = test system: SW-620 colon
[5] = test system: MCF7 breast
[6] = test system: HCT-116 colon
[7] = test system: HCC-2998 colon
[8] = test system: KM12 colon

Which growth [1] does the source give for N=C(N)c1ccc(-c2ccc(-c3ccc4ccccc4c3)s2)cc1 here?
The growth was 97.6%.

What about the growth [2] of the same molecule?
Its growth is 96.2%.

And the growth [3]?
The growth was 36.6%.

What about the growth [4] of the same molecule?
Its growth is 19.3%.

What about the growth [5] of the same molecule?
The growth was 67.9%.

And the growth [6]?
The growth was 78.6%.

What about the growth [7] of the same molecule?
The growth was 100%.

What about the growth [8] of the same molecule?
Its growth is 40.7%.

Brc1ccc(-c2[nH]ncc2-c2c[nH]c3ccccc23)cc1 was tested. Which growth [1] did it give?
Its growth is 88.2%.

What about the growth [2] of the same molecule?
The growth was 80.1%.

And the growth [3]?
Its growth is 92.7%.

What about the growth [4] of the same molecule?
Its growth is 96.2%.

And the growth [5]?
The growth was 66.8%.

What about the growth [6] of the same molecule?
The growth was 98.4%.

And the growth [7]?
Its growth is 112%.

What about the growth [8] of the same molecule?
The growth was 94.3%.

For O=[N+]([O-])c1cccc(-c2nc3sccn3c2-c2ccnc(NCCCNS(=O)(=O)c3ccc(C(F)(F)F)cc3)n2)c1, which growth [1] is on record?
Its growth is -1.61% (active).

And the growth [2]?
The growth was 30.3%.

What about the growth [3] of the same molecule?
Its growth is 18.4%.

What about the growth [4] of the same molecule?
Its growth is 66.6%.

What about the growth [5] of the same molecule?
The growth was 14.9%.

And the growth [6]?
The growth was 30.5%.

And the growth [7]?
Its growth is 52.9%.

And the growth [8]?
Its growth is 23.9%.

Which results are given for O=[N+]([O-])c1ccc(Sc2ncccn2)c([N+](=O)[O-])c1?
growth [1]: 41.1%; growth [2]: -16.3% (active); growth [3]: 69.2%; growth [4]: 22.8%; growth [5]: 34.4%; growth [6]: 37.5%; growth [7]: 66.2%; growth [8]: 55.9%

How did the growth [1] turn out when CCOC(=O)NNC(=S)Nc1ccccc1 was run?
Its growth is 113%.

What about the growth [2] of the same molecule?
The growth was 103%.

And the growth [3]?
Its growth is 94.9%.

What about the growth [4] of the same molecule?
The growth was 110%.

And the growth [5]?
Its growth is 100%.

What about the growth [6] of the same molecule?
The growth was 104%.

What about the growth [7] of the same molecule?
The growth was 117%.

What about the growth [8] of the same molecule?
Its growth is 106%.

CC(=O)Nc1scc[n+]1Cc1ccccc1 was tested. Which growth [1] did it give?
The growth was 102%.

And the growth [2]?
Its growth is 103%.

What about the growth [3] of the same molecule?
The growth was 110%.

What about the growth [4] of the same molecule?
The growth was 105%.

And the growth [5]?
The growth was 98.4%.

What about the growth [6] of the same molecule?
Its growth is 102%.

And the growth [7]?
Its growth is 103%.

And the growth [8]?
The growth was 105%.

How did the growth [1] turn out when COc1ccc(-c2nc(/C=N/Nc3cc(C)nc4ccc(Cl)cc34)c(C)o2)cc1 was run?
The growth was -38% (active).

What about the growth [2] of the same molecule?
The growth was -34.9% (active).

And the growth [3]?
Its growth is -97.1% (active).

What about the growth [4] of the same molecule?
Its growth is -88.6% (active).

And the growth [5]?
Its growth is -80.2% (active).

What about the growth [6] of the same molecule?
The growth was -86% (active).

What about the growth [7] of the same molecule?
Its growth is -48.3% (active).

What about the growth [8] of the same molecule?
Its growth is -87% (active).

For Cc1ccc(S(=O)(=O)/C(=C\c2ccc(Cl)cc2)C(=O)c2ccccc2)cc1, which growth [1] is on record?
Its growth is 95.3%.

What about the growth [2] of the same molecule?
The growth was 102%.

What about the growth [3] of the same molecule?
The growth was 88.7%.

And the growth [4]?
The growth was 106%.

What about the growth [5] of the same molecule?
Its growth is 82.3%.

And the growth [6]?
Its growth is 106%.

And the growth [7]?
Its growth is 107%.

What about the growth [8] of the same molecule?
The growth was 111%.

How did the growth [1] turn out when O=C1NN(C(=O)c2ccc(Cl)cc2)C(c2ccccc2)=N/C1=C\c1cn(-c2ccccc2)nc1-c1ccccc1 was run?
The growth was 90.4%.

What about the growth [2] of the same molecule?
Its growth is 101%.

What about the growth [3] of the same molecule?
The growth was 71.4%.

What about the growth [4] of the same molecule?
Its growth is 101%.

What about the growth [5] of the same molecule?
The growth was 91.3%.

And the growth [6]?
Its growth is 82.4%.

What about the growth [7] of the same molecule?
Its growth is 101%.

What about the growth [8] of the same molecule?
Its growth is 98.6%.

Which growth [1] does the source give for COc1ccc2c(c1)C(c1cc(OC)c3c(c1)OCO3)C1=C(COC1=O)N2 (stereo not drawn) here?
The growth was 52.4%.

What about the growth [2] of the same molecule?
Its growth is 23.4%.

What about the growth [3] of the same molecule?
Its growth is -13.5% (active).

And the growth [4]?
Its growth is 23.3%.

What about the growth [5] of the same molecule?
Its growth is 16.2%.

And the growth [6]?
Its growth is 12.7%.

And the growth [7]?
The growth was 10.6%.

What about the growth [8] of the same molecule?
Its growth is 9.2% (active).

For CC(=O)c1cc2c(N)c(C(=O)Nc3cccc4c3OCCO4)sc2nc1C, which growth [1] is on record?
The growth was 56%.

What about the growth [2] of the same molecule?
Its growth is 103%.

What about the growth [3] of the same molecule?
The growth was 24.1%.

What about the growth [4] of the same molecule?
Its growth is 95.1%.

What about the growth [5] of the same molecule?
Its growth is 94.9%.

And the growth [6]?
The growth was 96.4%.

And the growth [7]?
The growth was 95%.

And the growth [8]?
The growth was 98.7%.

How did the growth [1] turn out when CCNc1nc(S(=O)(=O)CC)nc2ccccc12 was run?
Its growth is 92.4%.

And the growth [2]?
Its growth is 91.2%.

What about the growth [3] of the same molecule?
The growth was 81.9%.

What about the growth [4] of the same molecule?
The growth was 106%.

What about the growth [5] of the same molecule?
The growth was 95.8%.

What about the growth [6] of the same molecule?
The growth was 91.7%.

And the growth [7]?
Its growth is 115%.

What about the growth [8] of the same molecule?
The growth was 94.9%.

Which results are given for OB(O)c1cccc(-c2nc3ccc4[nH]ncc4c3c3c2CCCC3)c1F?
growth [1]: 54.1%; growth [2]: 30.2%; growth [3]: 44.4%; growth [4]: 35.1%; growth [5]: 62.5%; growth [6]: 20.9%; growth [7]: 71.4%; growth [8]: 28.7%

What does the source list for C=C1CCC2C3(C)COC(c4c(OC)cccc4OC)OC3CCC2(C)C1C/C=C1/C(=O)OCC1O (stereo not drawn)?
growth [1]: 54%; growth [2]: 16.9%; growth [3]: 19.4%; growth [4]: 16.2%; growth [5]: 27.8%; growth [6]: 1.8% (active); growth [7]: 113%; growth [8]: 9.36% (active)

With O=C1C(Cl)=C(Nc2ccccn2)C(=O)c2ccccc21 as the molecule, how does the growth [1] read?
Its growth is 33.6%.

And the growth [2]?
Its growth is 100%.

What about the growth [3] of the same molecule?
The growth was -81.4% (active).

What about the growth [4] of the same molecule?
The growth was 30.5%.

And the growth [5]?
The growth was 29.6%.

What about the growth [6] of the same molecule?
Its growth is 19.9%.

What about the growth [7] of the same molecule?
Its growth is 110%.

What about the growth [8] of the same molecule?
The growth was 86%.

Which results are given for COc1cc(-c2nn(C(=O)NS(=O)(=O)c3ccccc3)cc2-c2ccncc2)ccc1Cl?
growth [1]: 62.6%; growth [2]: 53.9%; growth [3]: 85.5%; growth [4]: 112%; growth [5]: 94.6%; growth [6]: 84.6%; growth [7]: 109%; growth [8]: 94.5%
